# In article PMC5540273 (PLoS ONE, 2017):
# Key:
# Settings in all cases: concentration: 1 μM, replicates: in singlicate; n = 1
# [1] = system: DMPK
# [2] = system: T1, DRAK1
# T1 construct: gene STK17A
# [3] = system: T2, DRAK2
# T2 construct: gene STK17B
# [4] = system: DYRK1A
# [5] = system: DYRK1B
# [6] = system: DYRK2
# [7] = system: EGFR
# [8] = system: EIF2AK1
# [9] = system: EPHA1
# [10] = system: EPHA2
# 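Note: KINOMEscan kinase panel screen.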
SMILES,%Inh [1],%Inh [2],%Inh [3],%Inh [4],%Inh [5],%Inh [6],%Inh [7],%Inh [8],%Inh [9],%Inh [10]
CN1c2ccc(NCc3ccc(F)cc3)cc2-c2c(cnn2C)S1(=O)=O,0%,0%,0%,0%,16%,0%,0%,0%,0%,12%
Nc1nc(-c2ccc3c(N)n[nH]c3c2)cc(N2CCCC2)n1 [GSK2227430],0%,73%,0%,9%,4%,37%,2%,0%,0%,12%
CCc1ccnc(/C=C/c2n[nH]c3cc(Sc4ccccc4C(=O)NC)ccc23)c1,6%,12%,0%,8%,4%,0%,0%,14%,0%,0%
O=C(NOCC1CC1)c1ccc(F)c(F)c1Nc1ccc(I)cc1Cl,0%,0%,21%,0%,0%,0%,0%,0%,3%,0%
O=c1cc(N2CCOCC2)nc2n(Cc3cccc(F)c3)ccn12 [GSK2297430],12%,5%,0%,26%,0%,5%,32%,0%,14%,9%
c1ccc(-c2cc(-c3c[nH]nc3-c3ccccn3)ccn2)cc1 [GW576604],0%,11%,0%,4%,0%,0%,17%,0%,0%,0%
CCc1nc(-c2cccc(C)c2)c(-c2ccnc(NCc3ccccc3)c2)s1,0%,2%,16%,0%,23%,2%,0%,0%,0%,1%
CCCCCc1nc2c(N)ncnc2n1CCCCC [SKF-97255],0%,0%,11%,0%,0%,27%,0%,0%,0%,0%
COc1ccc(CNC(=O)NC2CCN(c3ccnc(Nc4ccc(OC)cc4)n3)C2)cc1 (stereo not shown) [GSK1379727],0%,0%,0%,20%,0%,0%,18%,0%,0%,14%
CC(=O)Nc1ccc(COc2ccc(Nc3ccnc4cc(-c5ccccn5)ccc34)cc2)cc1.Cl [GW440148],0%,1%,21%,4%,33%,11%,23%,0%,11%,0%
N#Cc1c(N2CCOCC2)sc(-c2ccn[nH]2)c1-c1ccc(Cl)cc1,4%,0%,0%,0%,47%,0%,0%,0%,1%,0%
Cc1nnc(-c2ccc3ncc(-c4ccc(S(C)=O)cc4)n3c2)o1 (stereo not shown),1%,0%,7%,16%,66%,6%,9%,6%,0%,0%
O=C(c1ccc(-c2cc(-c3c[nH]nc3-c3ccccn3)ccn2)cc1)N1CCOCC1 [GW812171],5%,0%,0%,0%,0%,33%,4%,0%,0%,0%
Cc1ccc(C(=O)NCC(N)=O)cc1-n1c(C)cc(OCc2ccc(F)cc2F)c(Br)c1=O,0%,0%,5%,0%,0%,0%,11%,0%,25%,40%
COc1cc2c(cc1OC[C@@H](O)CO)ncc1c3ccc(C#N)cc3[nH]c21,0%,98.7%,99.7%,99%,83%,86%,0%,0%,4%,0%
NS(=O)(=O)CCc1cccc(Nc2nccc(-c3c(-c4cccc(NC(=O)c5c(F)cccc5F)c4)nn4ccccc34)n2)c1 [GSK336735],11%,4%,12%,20%,0%,12%,100%,0%,69%,71%
